Test systems include HCT-15 colon; HT29 colon; SNB-75 CNS; SNB-19 CNS; U251 CNS; PC-3 prostate; SK-MEL-5 melanoma; UACC-62 melanoma; LOX IMVI melanoma; SK-MEL-28 melanoma; SK-MEL-2 melanoma; EKVX NSCLC; SN12C renal; UO-31 renal; TK-10 renal; ACHN renal; CAKI-1 renal; A498 renal; CCRF-CEM leukemia; MOLT-4 leukemia.
Holding throughout (test): NCI-60 one-dose screen, 48 h (100 = growth as untreated, 0 = no growth, -100 = all killed)
Holding throughout (conditions): 10 µM unless noted

Compounds without any hit were thinned out: in the full panel of roughly 83,000, 20% have a hit.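 The endpoint reported here, percent growth, reads 100 for growth as untreated, 0 for no net growth and -100 for all cells dead.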 A number with no mark means an inactive call. Activity calls are given as the source filed them. The calls were made as follows: active = growth percent below 10; inactive = the rest.

As to `c1cnc2c(-c3nc4ccc5[nH]ncc5c4c4c3CCCC4)c[nH]c2c1`, the growth with HCT-15 colon was 43.9%; with HT29 colon, 14.9%; in the experiment with SNB-75 CNS it was 57.8%; with SNB-19 CNS it was 29.8%; in the experiment on U251 CNS it was 29.8%; with PC-3 prostate, 27.5%. Also, the growth in the experiment with SK-MEL-5 melanoma was 56.4%; with UACC-62 melanoma, 45.8%; in the experiment with LOX IMVI melanoma, 19.6%; with SK-MEL-28 melanoma, 88.8%; in the experiment on SK-MEL-2 melanoma, 58.5%; with EKVX NSCLC, 49.5%. Besides, the growth with SN12C renal was 27.4%; in the experiment with UO-31 renal, 43.7%; in the experiment with TK-10 renal, 50.1%; in the experiment with ACHN renal, 27.1%; in the experiment on CAKI-1 renal it was 57%; in the experiment on A498 renal it was 64.2%. Besides, the growth is 11.4% in the experiment with CCRF-CEM leukemia and 5.62% (active) with MOLT-4 leukemia.
Take `O=C1NC(=C(Cl)Cl)/C(=N\S(=O)(=O)NCc2ccccc2)N1`: the growth is 105% in the experiment on HCT-15 colon; 108% in the experiment with HT29 colon; 84.6% with SNB-75 CNS; 91.2% in the experiment on SNB-19 CNS; 91% in the experiment with U251 CNS; 95.6% in the experiment with PC-3 prostate. Besides, the growth with SK-MEL-5 melanoma is 96.6%; with UACC-62 melanoma, 85.5%; in the experiment on LOX IMVI melanoma, 93.8%; in the experiment with SK-MEL-28 melanoma, 103%; in the experiment with SK-MEL-2 melanoma, 103%; in the experiment with EKVX NSCLC, 118%. The growth in the experiment on SN12C renal was 90.7%; in the experiment with UO-31 renal it was 94.1%; with TK-10 renal, 107%; in the experiment with ACHN renal, 110%; in the experiment with CAKI-1 renal, 101%; in the experiment on A498 renal it was 104%. In addition, the growth in the experiment with MOLT-4 leukemia is 85.5%.
In the case of `O=[N+]([O-])c1cccc(-c2nc3cc4nc5ccccc5[nH]c4cc3n2)c1`, the growth is 99.5% in the experiment with HCT-15 colon; 100% in the experiment on HT29 colon; 101% in the experiment on SNB-75 CNS; 102% with SNB-19 CNS; 98.2% with U251 CNS; 93.2% with PC-3 prostate. Further, the growth in the experiment on SK-MEL-5 melanoma is 96.4%; in the experiment with UACC-62 melanoma, 97.5%; with LOX IMVI melanoma, 99.8%; in the experiment with SK-MEL-28 melanoma, 113%; with SK-MEL-2 melanoma it was 93.4%; in the experiment on EKVX NSCLC, 99.7%. Further, the growth with SN12C renal is 108%; with UO-31 renal, 84.4%; in the experiment with TK-10 renal it was 105%; with ACHN renal, 103%; in the experiment on CAKI-1 renal, 104%; in the experiment with CCRF-CEM leukemia, 111%.
Regarding `Cc1ccc(C(=O)c2ccc(CC(=O)N/N=C/c3ccccc3O)n2C)cc1`, the growth in the experiment with HCT-15 colon is 43.5%; in the experiment with HT29 colon, 101%; in the experiment with SNB-75 CNS it was 59.6%; with SNB-19 CNS, 79.3%; in the experiment on U251 CNS, 76.2%; in the experiment on PC-3 prostate it was 86.8%. The growth with SK-MEL-5 melanoma was 87.4%; in the experiment on UACC-62 melanoma it was 87.2%; in the experiment with LOX IMVI melanoma, 58%; in the experiment on SK-MEL-28 melanoma, 84.3%; with SK-MEL-2 melanoma, 89.6%; in the experiment on EKVX NSCLC, 82.8%. For the same compound, the growth is 89.8% with SN12C renal; 40.6% in the experiment on UO-31 renal; 85.1% in the experiment on TK-10 renal; 53.2% in the experiment with ACHN renal; 64.5% in the experiment with CAKI-1 renal; 82% with A498 renal. For the same compound, the growth with MOLT-4 leukemia was 74%.
Turning to `N#Cc1nc(-c2ccc(Cl)cc2)oc1S(=O)(=O)N1CCN(c2ccc(F)cc2)CC1`, the growth with HCT-15 colon was 54.3%; with HT29 colon, 88.5%; in the experiment on SNB-75 CNS, 94.2%; with SNB-19 CNS, 96.4%; with U251 CNS, 94.6%; in the experiment with PC-3 prostate, 96.4%. For the same compound, the growth in the experiment on SK-MEL-5 melanoma was 96%; with UACC-62 melanoma, 100%; in the experiment with LOX IMVI melanoma it was 29.3%; in the experiment with SK-MEL-28 melanoma it was 104%; in the experiment with SK-MEL-2 melanoma, 87.9%; in the experiment with EKVX NSCLC it was 111%. Also, the growth with SN12C renal was 92.2%; in the experiment with UO-31 renal, 81.3%; in the experiment on TK-10 renal, 100%; with ACHN renal, 102%; in the experiment with CAKI-1 renal it was 107%; in the experiment on A498 renal, 78.6%. For the same compound, the growth in the experiment with MOLT-4 leukemia was 3.45% (active).
`COc1cc(C2c3cc(OC(C)=O)c(OC)cc3CC3C(=O)OCC32)ccc1OC(C)=O` (configuration not stated): the growth in the experiment with HCT-15 colon is 104%; in the experiment with HT29 colon it was 97.6%; in the experiment with SNB-75 CNS it was 94.5%; in the experiment with SNB-19 CNS, 116%; in the experiment with U251 CNS, 92.6%; with PC-3 prostate, 68.3%. The growth is 109% in the experiment with SK-MEL-5 melanoma; 103% in the experiment with UACC-62 melanoma; 103% in the experiment with LOX IMVI melanoma; 122% with SK-MEL-28 melanoma; 132% with SK-MEL-2 melanoma; 111% with EKVX NSCLC. Besides, the growth in the experiment on SN12C renal was 93.2%; in the experiment on UO-31 renal, 78.2%; in the experiment on TK-10 renal it was 122%; with ACHN renal, 94.3%; in the experiment with CAKI-1 renal, 97.1%; in the experiment with CCRF-CEM leukemia, 92.4%. For the same compound, the growth in the experiment on MOLT-4 leukemia is 112%.
As for `Clc1ccc(/C=N\N=C\c2ccc(Cl)c(Cl)c2)cc1Cl`, the growth was 7.55% (active) with HCT-15 colon; 32.3% in the experiment on HT29 colon; 123% in the experiment on SNB-75 CNS; 95.1% in the experiment with SNB-19 CNS; 76.3% with U251 CNS; 71% in the experiment with PC-3 prostate. Moreover, the growth with SK-MEL-5 melanoma was 93.8%; in the experiment with UACC-62 melanoma, 84.1%; in the experiment on LOX IMVI melanoma, 72.4%; with SK-MEL-28 melanoma, 101%; in the experiment on SK-MEL-2 melanoma, 18.4%; with EKVX NSCLC, 111%. The growth in the experiment on SN12C renal is 87.3%; in the experiment on UO-31 renal, 77.4%; in the experiment with TK-10 renal it was 97.5%; in the experiment on ACHN renal, -3.05% (active); with CAKI-1 renal, 33%; in the experiment on A498 renal it was 108%. Moreover, the growth in the experiment on MOLT-4 leukemia is 93.1%.
Regarding `CN(C)CC(C)(C)C(=O)/C=C/c1ccccc1`, the growth in the experiment on HCT-15 colon was -47.6% [25 µM] (active); in the experiment on HT29 colon, -16.7% [25 µM] (active); with SNB-75 CNS, -13.7% [25 µM] (active); in the experiment on SNB-19 CNS, -1% [25 µM] (active); with U251 CNS, -41.5% [25 µM] (active); with PC-3 prostate, -34.4% [25 µM] (active). Also, the growth with SK-MEL-5 melanoma was -86.8% [25 µM] (active); in the experiment with UACC-62 melanoma it was -73.6% [25 µM] (active); in the experiment on LOX IMVI melanoma, -84.8% [25 µM] (active); in the experiment on SK-MEL-28 melanoma it was -61.6% [25 µM] (active); in the experiment on SK-MEL-2 melanoma, -74.2% [25 µM] (active); in the experiment with EKVX NSCLC, -18.5% [25 µM] (active). Also, the growth in the experiment with SN12C renal was -34.1% [25 µM] (active); in the experiment on UO-31 renal, -90.3% [25 µM] (active); in the experiment on TK-10 renal, -9.48% [25 µM] (active); with ACHN renal, -71.4% [25 µM] (active); with CAKI-1 renal, -6.22% [25 µM] (active); in the experiment on CCRF-CEM leukemia, 2.8% [25 µM] (active). For the same compound, in the experiment with MOLT-4 leukemia, the growth is -5.22% [25 µM] (active).

The values are drawn from PubChem BioAssay (NCI).
